Compounds with a hit are over-represented: about 12% of the library has one in this group of screens.
HP1b chromo inh: HP1-beta chromodomain-methylated histone interaction inhibition. P83916. AlphaScreen HP1-beta / biotin-H3K9me3 peptide binding. Potency, µM (highest dose often 114 µM), without a hit: at the highest dose activity change, negative = inhibition, usual class: inhibitors. 390,000 compounds, 0.56% hits. AID 540317; also: nearly all actives have a fitted effect of over 70% in size
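Compound inhibition of the preformed complex between 50 nM HP1-beta and 50 nM biotinylated H3K9me3 peptide was read by AlphaScreen. Buffer was PBS pH 7.4 with 0.01% Tween-20. Incubations ran 30 min at room temperature, with 10 ug/mL donor/acceptor beads.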
Sfp PPTase inh: blocks B. subtilis Sfp PPTase activity; Q9F4F7; Potency, µM, inactives show largest response in the series, negative = inhibition, usual class: inhibitors; Biochemical Sfp PPTase activity, qHTS; 310,000 compounds, 3.5% hits;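 also: the enzyme is Sfp with the accession as filed and its product quenches rhodamine fluorescence; 0% = enzyme reaction without inhibitor and -100% = no enzyme wells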
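Fluorescence-quenching assay with 15 nM Sfp, 5 uM rhodamine-CoA and 12.5 uM BHQ-2-labelled ybbR peptide in pH 7.6 Hepes/MgCl2 buffer. Enzyme was pre-incubated with compound for 15 min at room temperature. Rate was taken from the 30-min fluorescence change (525/598 nm).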
PLK1 PBD inh: inhibitors of human PLK1 polo-box domain binding. P53350. 360,000 compounds, 2.8% hits. Potency, µM, for inactives: max response, negative = inhibition, most hits filed as inhibitors. Plk1 PBD binding of FITC phosphopeptide, fluorescence polarization; also: series mostly up to about 57 µM; % is scaled to controls: 0 for no effect and ±100 for the full control effect; nearly all actives have a fitted effect of over 65% in size
JMJD2A Tudor: inhibitors of human JMJD2A Tudor domain | AlphaScreen JMJD2A-Tudor / H3K4me3 peptide binding | Potency, µM (doses to about 114 µM), for inactives: at the top dose activity change, negative = inhibition, hits mostly inhibitors | 390,000 compounds, 4.4% hits; also: % is scaled to controls: 0 for no effect and ±100 for the full control effect; nearly all actives have a fitted effect of over 50% in size
G9a inh: G9a (human) methyltransferase inhibition; Potency, µM (doses to about 102 µM), without a hit: at the top dose activity, negative = inhibition, usual class: inhibitors; G9a H3K9 monomethylation, AlphaScreen, 2 h; 350,000 compounds, 8.8% hits; also: % is scaled to controls: 0 for no effect and ±100 for the full control effect; nearly all actives have a fitted effect of over 75% in size
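Compounds were preincubated with 20 nM G9a for 15 min, after which biotinylated H3K9 peptide (500 nM) and SAM (20 uM) started a 2 h room-temperature reaction. Monomethylated product was quantified by antibody-based AlphaScreen chemiluminescence.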
BAZ2B block: blocks human BAZ2B; 360,000 compounds, 4.4% hits; Potency, µM (top dose mostly 114 µM), inactives show top-dose activity change, negative = inhibition, hits mostly inhibitors; Q9UIF8; AlphaScreen BAZ2B-H3K14Ac peptide displacement; also: % is scaled to controls: 0 for no effect and ±100 for the full control effect; nearly all actives have a fitted effect of over 60% in size
Target sequence (Q9UIF8 whole entry, looked up): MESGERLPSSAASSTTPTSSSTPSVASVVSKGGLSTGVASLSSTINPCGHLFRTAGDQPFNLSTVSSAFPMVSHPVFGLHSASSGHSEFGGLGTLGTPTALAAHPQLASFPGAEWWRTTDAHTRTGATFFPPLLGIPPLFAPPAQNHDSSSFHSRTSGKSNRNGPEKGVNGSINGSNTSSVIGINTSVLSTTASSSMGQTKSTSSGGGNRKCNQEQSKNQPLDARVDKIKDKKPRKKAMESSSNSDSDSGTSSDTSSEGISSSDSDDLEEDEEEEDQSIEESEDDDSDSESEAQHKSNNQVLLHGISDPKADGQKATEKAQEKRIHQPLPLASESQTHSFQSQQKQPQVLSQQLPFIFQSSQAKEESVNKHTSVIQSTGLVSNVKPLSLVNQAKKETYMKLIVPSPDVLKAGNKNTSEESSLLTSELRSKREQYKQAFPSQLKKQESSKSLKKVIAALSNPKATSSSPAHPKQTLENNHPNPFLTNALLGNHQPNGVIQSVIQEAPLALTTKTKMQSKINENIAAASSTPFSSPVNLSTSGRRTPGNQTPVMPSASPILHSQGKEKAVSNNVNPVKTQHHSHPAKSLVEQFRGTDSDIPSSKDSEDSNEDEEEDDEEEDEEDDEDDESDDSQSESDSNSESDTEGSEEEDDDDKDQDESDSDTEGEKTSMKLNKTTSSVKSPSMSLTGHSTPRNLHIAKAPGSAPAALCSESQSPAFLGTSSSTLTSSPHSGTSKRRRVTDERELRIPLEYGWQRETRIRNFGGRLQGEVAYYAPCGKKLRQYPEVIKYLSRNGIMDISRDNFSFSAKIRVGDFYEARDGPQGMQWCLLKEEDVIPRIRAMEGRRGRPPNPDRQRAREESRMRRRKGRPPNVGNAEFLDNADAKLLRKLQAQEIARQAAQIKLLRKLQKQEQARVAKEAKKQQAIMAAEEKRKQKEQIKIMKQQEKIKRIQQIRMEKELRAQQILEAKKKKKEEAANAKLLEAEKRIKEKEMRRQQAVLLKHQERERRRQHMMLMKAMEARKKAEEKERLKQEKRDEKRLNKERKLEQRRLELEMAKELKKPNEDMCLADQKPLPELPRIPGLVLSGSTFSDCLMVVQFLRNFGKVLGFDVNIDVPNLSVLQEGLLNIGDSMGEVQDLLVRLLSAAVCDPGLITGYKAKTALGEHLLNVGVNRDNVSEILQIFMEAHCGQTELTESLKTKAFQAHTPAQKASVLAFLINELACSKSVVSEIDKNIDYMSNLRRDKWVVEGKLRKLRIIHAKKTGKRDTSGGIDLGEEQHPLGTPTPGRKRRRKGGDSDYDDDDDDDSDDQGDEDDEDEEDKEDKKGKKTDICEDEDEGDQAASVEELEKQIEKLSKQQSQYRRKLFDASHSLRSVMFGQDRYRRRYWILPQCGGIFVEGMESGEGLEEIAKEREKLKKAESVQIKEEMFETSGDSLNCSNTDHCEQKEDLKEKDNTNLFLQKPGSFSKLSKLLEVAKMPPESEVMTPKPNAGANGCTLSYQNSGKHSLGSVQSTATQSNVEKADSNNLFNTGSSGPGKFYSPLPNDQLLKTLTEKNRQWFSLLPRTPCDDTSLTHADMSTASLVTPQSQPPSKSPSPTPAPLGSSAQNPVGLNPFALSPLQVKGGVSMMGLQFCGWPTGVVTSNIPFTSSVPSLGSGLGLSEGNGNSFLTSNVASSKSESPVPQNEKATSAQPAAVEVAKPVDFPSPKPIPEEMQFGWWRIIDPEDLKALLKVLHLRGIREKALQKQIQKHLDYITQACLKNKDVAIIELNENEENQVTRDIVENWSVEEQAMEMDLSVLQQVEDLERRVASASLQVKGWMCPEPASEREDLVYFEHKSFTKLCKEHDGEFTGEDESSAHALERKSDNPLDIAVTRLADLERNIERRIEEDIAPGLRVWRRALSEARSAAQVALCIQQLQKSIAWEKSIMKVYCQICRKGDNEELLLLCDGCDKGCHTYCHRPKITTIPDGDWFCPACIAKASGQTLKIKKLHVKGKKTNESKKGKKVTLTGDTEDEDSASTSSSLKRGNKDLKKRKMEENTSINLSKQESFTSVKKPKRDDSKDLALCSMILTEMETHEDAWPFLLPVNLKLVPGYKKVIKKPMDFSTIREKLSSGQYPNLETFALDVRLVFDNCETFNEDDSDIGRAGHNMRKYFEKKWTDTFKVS
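Multi-concentration screen (max 110 uM) measuring displacement of acetylated histone H3 peptide from BAZ2B by AlphaScreen, using 50 nM protein, 50 nM peptide and 10 ug/mL streptavidin donor plus Ni-chelate acceptor beads.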
* = called active by the depositor; ? = inconclusive; / = no result shown; [ ] = another dose, or the depositor's remark. Calls follow the shape of the dose curve; as a rule, active = well fitted curve in the direction sought with a large enough effect; inconclusive = small, poorly fitted or top-dose-only effect, or another doubt; inactive = no such curve, though single readings can be large; an effect the other way counts as inactive or inconclusive. Potency is read from the fitted curve at half-maximal effect.

SMILES	HP1b chromo inh	Sfp PPTase inh	PLK1 PBD inh	JMJD2A Tudor	G9a inh	BAZ2B block
COc1cc2c(cc1OC)[C@@H](Cc1ccc(OCCC#N)cc1)N(C)CC2	7%	13%	-15%	-2%	35µM*	5%
Cc1cccc(N2CCN(C(=O)C3CCN(C(=O)c4cc5sccc5n4C)CC3)CC2C)c1 (configuration not stated)	-15%	/	/	?	-37%[59 µM]	35µM*
O=c1[nH]cnc2cc(Cl)ccc12	57%	11%	-15%	8%[11.4 µM]	50µM*	1%
O=C(O)c1ccc(CNC(=O)C2CCCN2C(=O)OCc2ccccc2)cc1 (configuration not stated)	24%	6%	2%	-14%	16%	1%
CSc1nc2[nH]c(=O)n(O)c(=O)c2n1Cc1ccccc1	-15%	/	-6%	3.2µM*	/	/
Cc1ccc(-c2nc3cnccn3c2Nc2ccc3c(c2)OCO3)o1	-17%	35µM*	-19%	?	32µM*	50µM*
O=C(CCNC(=O)Cn1cnc2ccccc2c1=O)NCC1COc2ccccc2O1 (configuration not stated)	?	4%	3µM*	?	6%	4%[57.1 µM]
O=S(=O)(CCN1CCN(c2ccccc2O)CC1)c1cc(Cl)ccc1Cl	22%	/	-5%	-22%	45µM*	1%
CCC(C)Sc1ccc([C@H]2N[C@@](Cc3ccccc3)(C(=O)OC)[C@H]3C(=O)N(CC)C(=O)[C@@H]23)cc1 (some centres not stated)	60%	/	-14%	-17%	1%[12.7 µM]	-1%
Cc1ccc(-c2csc(N3CCC[C@@H]3C(=O)NCCn3c(-c4ccncc4)nc4ccccc43)n2)cc1	-19%	-6%	-20%	?	45µM*	45µM*
C=CCNC(=O)c1ccc2c(=O)n(CCCN3CCCC3=O)c(=S)[nH]c2c1	11%	79µM*	-9%	50µM*	?	?
CC(=O)c1cccc(NC(=O)c2ccc(C)o2)c1	25%	7%	30µM*	?	1%	-3%
COC(=O)\C(C(C)=O)=C(/C=C/C=C/C=C/N(C)C)N(C)C	?	-18%	70%	11µM*	32µM*	18µM*
CCCC1NC(=O)c2cccnc2-n2c1nc1ccc(OC)cc1c2=O (configuration not stated)	/	/	4%	/	/	/
CN(C(=O)CSc1nnc(-c2ccc(F)cc2)c2ccccc12)C1CCS(=O)(=O)C1 (configuration not stated)	21%	-14%	?	-24%	22µM*	?
C#CCN1C(=O)S/C(=C\c2ccc(-c3ccc(Cl)c(C(=O)O)c3)o2)C1=O	32%	-9%	-24%	-1%	45µM*	-32%
CC1CN(S(=O)(=O)c2cccc(C(=O)Nc3cc(Cl)ccc3N3CCOCC3)c2)CC(C)O1 (configuration not stated)	41%	/	-1%	-8%	-12%[59 µM]	12%
CCCCCOC(=O)C(C)c1c(C)[nH]c(=S)[nH]c1=O (configuration not stated)	41%	11%	-11%	10%	71µM*	12%
Cc1[nH]c2ccccc2c1C(c1ccncc1)N1CCN(c2ccccn2)CC1 (configuration not stated)	?	?	-24%	-35%	22µM*	?
O=C(O)[C@@H]1CCCN1	/	-18%	/	/	0%[59 µM]	/
CS/C(=C\[N+](=O)[O-])Nc1ccc(OC(F)(F)F)cc1	23%	15%	-7%	-12%	50µM*	-32%
S=c1[nH]nc(-c2n[nH]c3c2CCC3)n1/N=C/C=C/c1ccco1	-12%	11µM*	?	5µM*	/	?
C/C=C(/C)C(=O)O[C@H]1C[C@@]2(C)O[C@H]2[C@@H](OC(C)=O)C2(C)CC[C@@](O)(C(C)C)C12 (some centres not stated)	/	18%	/	/	/	/
COc1ccc(Cc2nc3c4cnn(-c5ccccc5Br)c4ncn3n2)cc1	28%	/	/	-7%	-3%[59 µM]	-10%
NNc1ccc(Cl)nn1	79µM*	45µM*	-1%	8.9µM*	/	20µM*
SMILES	HP1b chromo inh	Sfp PPTase inh	PLK1 PBD inh	JMJD2A Tudor	G9a inh	BAZ2B block
CSCCNC(=O)C1(C)CCN1C(=O)c1sccc1C (configuration not stated)	/	/	-6%	/	/	/
COc1cc(C(C2C(=O)CC(C)(C)CC2=O)C2C(=O)CC(C)(C)CC2=O)cc(OC)c1OC	54%	?	?	-10%	45µM*	1%
O=c1[nH]c(CSc2nnc(Nc3ccccc3)s2)nc2ccccc12	-6%	2%	27µM*	?	-4%	-5%
O=C(CCn1cnc2ccccc2c1=O)NCc1ccccc1	-12%[57 µM]	/	/	89µM*	?	?
Cc1cc(C)c(NC(=O)CN(CC(=O)O)CC(=O)O)c(C)c1Br	/	30%	/	/	4%[2.33 µM]	/
Cc1onc(-c2ccccc2Cl)c1C(=O)N(C)CC(=O)Nc1ccc(F)c(F)c1F	13%	/	-5%	-13%	-5%	9%
O=C(N/N=C/c1ccccn1)c1ccncc1	29%	20µM*	-15%	?	?	16µM*
CC1(CCc2ccc3c(c2)OCO3)NCCc2c1[nH]c1ccccc21 (configuration not stated)	14%	2%	-8%	?	50µM*	-38%
Cc1ccc(NC2CCCN(C(=O)c3cccc(-c4ncc[nH]4)c3)C2)cc1C (configuration not stated)	-7%	5%	-4%	?	?	?
Cn1c(CN2CCCC2)nc2cc(NC(=O)Nc3ccccc3)ccc21	5%	1%	-11%	-20%	-19%[12.7 µM]	-9%
C=CCc1cc(F)c(S(=O)(=O)N2CCN(S(=O)(=O)c3ccc4c(c3)OCCO4)CC2)cc1F	/	/	/	-10%	/	/
CN(C)c1ccc(/C=N/NC(=O)c2ccc3c(c2)OCCO3)cc1	-2%	14%	-5%	-29%	-3%	-31%
Cc1ccc(S(=O)(=O)n2c(N)nc3ccccc32)cc1	12%	9%	1%	-19%	50µM*	-27%
COc1ccc(C(C#N)=Cc2ccc(OC)c(OC)c2)cc1	/	/	-13%	/	/	/
Clc1cccc(CSc2nncn3c2cc2sccc23)c1	41%	/	/	-1%	0%[59 µM]	-19%
N#Cc1nc(Nc2ccc(F)cc2)nc(NC2CCCC2)n1	/	/	/	-21%	/	/
O=C1CCCN1CCCNC(=S)Nc1ccccc1	56%	-29%	-17%	7%[57.1 µM]	/	2%
CN(C(=O)CSc1nc2ccccc2o1)C1CCS(=O)(=O)C1 (configuration not stated)	6%	/	-12%	-10%	-5%[2.33 µM]	7%
CCCCC(=O)Nc1nnc(S(=O)(=O)N(C)Cc2ccc(Cl)cc2)s1	37%	/	/	-2%	?	-9%
Cc1ccc([C@@H]2CC=C(C(=O)O)[C@H](c3ccc(C(C)(C)C)cc3)N2S(=O)(=O)c2ccc(C)cc2)cc1	30%	/	27µM*	?	/	/
CC(=O)Oc1ccc2c(=O)c(-c3ccccc3)coc2c1	0%	5%	-15%	-9%	8%	-23%
CCCN(C(=O)CSc1nnnn1-c1ccccc1OC)C1CCS(=O)(=O)C1 (configuration not stated)	6%	14%	-10%	-10%	30%	3%

Bioassay records deposited in PubChem BioAssay by National Center for Advancing Translational Sciences (NCATS).
